# Legend:
# Format in all cases: functional
# [1] = system: Plasmodium falciparum; experiment: GSK_TCMDC: Inhibition of Plasmodium falciparum 3D7 in whole red blood cells, using parasite LDH activity as an index of growth. Test compounds present at 2uM
# [2] = system: Plasmodium falciparum; experiment: GSK_TCMDC: Inhibition of Plasmodium falciparum Dd2 in whole red blood cells, using parasite LDH activity as an index of growth. Test compounds present at 2uM
# [3] = system: HepG2; experiment: GSK_TCMDC: Percent inhibition of human HepG2 cell line. Test compounds present at 10uM.
smiles,measurement,setting,value
O=C(O)C(F)(F)F.c1cc(CNCCc2ccncc2)cc(-c2csc(-c3nc4ccccc4[nH]3)c2)c1,Inhibition,[1],100%
same,Inhibition,[2],99%
same,Inhibition,[3],16%
Cc1ccc(-n2c(C)nc3c(Nc4ccc(-c5ccncc5)cc4)ncnc32)c(C)c1,Inhibition,[1],99%
same,Inhibition,[2],99%
same,Inhibition,[3],38%
CN(C)CCN(C)Cc1ccc(-c2ccc(NC(=O)c3ccc(Cl)cc3)cc2)cc1.O=C(O)C(F)(F)F,Inhibition,[1],91%
same,Inhibition,[2],19%
same,Inhibition,[3],51%
O=C(O)C(F)(F)F.OCC1CCN(Cc2cccc(-c3cccc(-c4nc5cc(C(F)(F)F)ccc5[nH]4)c3)c2)CC1,Inhibition,[1],100%
same,Inhibition,[2],100%
same,Inhibition,[3],24%
CC(C)[C@H](NC(=O)c1ccc(O)c(-c2ccc(Cl)c(Cl)c2)c1)C(=O)NCCN1CCCCC1,Inhibition,[1],99%
same,Inhibition,[2],98%
same,Inhibition,[3],0%
O=c1ccc(CNc2nc(NCCc3ccccc3)nc3ccc(Cl)cc23)c[nH]1,Inhibition,[1],99%
same,Inhibition,[2],16%
same,Inhibition,[3],9%
CCOc1ccc2nc(C)cc(N/N=C/c3cccc([N+](=O)[O-])c3)c2c1,Inhibition,[1],100%
same,Inhibition,[2],93%
same,Inhibition,[3],7%
CCCCCOc1ccc(C(=NC)N(CCCCC)CCCCC)c2ccccc12.I,Inhibition,[1],96%
same,Inhibition,[2],80%
same,Inhibition,[3],70%
Cc1nc2ccc3ccc(CNc4ccc(C(=O)CC(CCC(=O)O)C(=O)O)cc4)cc3c2c(=O)[nH]1.[Cl-].[Na+] (centres undefined),Inhibition,[1],95%
same,Inhibition,[2],96%
same,Inhibition,[3],51%
O=C(/C=C/c1ccc(Cl)c(Cl)c1)NCCCCCN1CCC(NC(=O)Nc2ccc(Br)cc2)CC1,Inhibition,[1],100%
same,Inhibition,[2],7%
same,Inhibition,[3],36%
CCCNCCc1ccc(NS(=O)(=O)c2cccc(-c3ccc(Cl)cc3)c2)cc1.Cl,Inhibition,[1],100%
same,Inhibition,[2],36%
same,Inhibition,[3],36%
CC(CCc1ccccc1)NCC(O)c1ccc2c3c(cccc13)C(=O)N2C.Cl (centres undefined),Inhibition,[1],99%
same,Inhibition,[2],57%
same,Inhibition,[3],37%
Cc1nnc2c(NC(=O)NC3CCCC3)cc3cc(-c4ccc(CN5CCN(C)CC5)cc4)ccc3n12,Inhibition,[1],99%
same,Inhibition,[2],91%
same,Inhibition,[3],100%
Br.CC1(C)NC(N)=NC(=N)N1OCCCCCCOc1ccc(Cl)c2ccccc12,Inhibition,[1],91%
same,Inhibition,[2],94%
same,Inhibition,[3],62%
O=C(NCCN1CCCCC1)c1cc2cc(-c3ccccc3)ccc2n1S(=O)(=O)c1ccccc1,Inhibition,[1],90%
same,Inhibition,[2],0%
same,Inhibition,[3],15%
CCCNCc1ccc(-c2ccc(CN(CCOC)C(=O)c3cnc(C)cn3)cc2)nc1.O=C(O)C(F)(F)F,Inhibition,[1],81%
same,Inhibition,[2],14%
same,Inhibition,[3],0%
CCc1cccc(C)c1-n1nc(-c2cc(C(C)(C)C)oc2C)cc1N,Inhibition,[1],95%
same,Inhibition,[2],95%
same,Inhibition,[3],4%
Br.Cc1cc(C)c(C)c(OCCCON2C(=N)N=C(N)NC2(C)C)c1C,Inhibition,[1],94%
same,Inhibition,[2],95%
same,Inhibition,[3],64%
CCOc1ccc2c(=NN=Cc3ccccc3OC)cc(C)[nH]c2c1,Inhibition,[1],99%
same,Inhibition,[2],93%
same,Inhibition,[3],11%
CC(C)(CNC(=O)[C@H]1CCCCN1)c1nc(-c2ccc(Cl)c(O)c2)c(-c2ccncc2)[nH]1.Cl,Inhibition,[1],98%
same,Inhibition,[2],98%
same,Inhibition,[3],6%
c1ccc(CNc2nc(NCCN3CCCCC3)nc3ccccc23)cc1,Inhibition,[1],87%
same,Inhibition,[2],8%
same,Inhibition,[3],19%
O=C(O)C(F)(F)F.c1cc(CN2CCCCC2)cc(-c2ccc(-c3nc4ccccc4[nH]3)cc2)c1,Inhibition,[1],100%
same,Inhibition,[2],88%
same,Inhibition,[3],9%
Cn1c2c(c3ccccc31)CN(CCC1(c3ccc(Cl)c(Cl)c3)CN(C(=O)c3ccccc3)CCO1)CC2 (centres undefined),Inhibition,[1],97%
same,Inhibition,[2],88%
same,Inhibition,[3],10%
Cl.FC(F)(F)c1ccccc1OCc1cc(-c2ccncc2)c(COc2ccccc2C(F)(F)F)cc1C1=CCNCC1,Inhibition,[1],98%
same,Inhibition,[2],81%
same,Inhibition,[3],31%
Cc1cc(NCCC(=O)NCCOc2ccccc2)nc(NCCc2ccccc2)n1.O=C(O)C(F)(F)F,Inhibition,[1],99%
same,Inhibition,[2],9%
same,Inhibition,[3],0%
O=C(Nc1ccc(CN2CCOCC2)cc1)c1ccc(-c2ccc(Cl)cc2)o1,Inhibition,[1],98%
same,Inhibition,[2],11%
same,Inhibition,[3],22%
CC(=O)N[C@H](C(=O)Nc1cccc(-c2ccc(-c3nc4cccc(C)c4[nH]3)s2)c1)C(C)C,Inhibition,[1],93%
same,Inhibition,[2],29%
same,Inhibition,[3],33%
COc1ccc(Nc2ccnc3cc(-c4ccccn4)ccc23)cc1OC.Cl,Inhibition,[1],91%
same,Inhibition,[2],26%
same,Inhibition,[3],14%

# From ChEMBL document CHEMBL1157539, “Thousands of chemical starting points for antimalarial lead identification” (Nature, 2010)
